{"source": "PubChem BioAssay AID743269", "about": "(The Scripps Research Institute Molecular Screening Center, 2014)", "note": "In all, about 370,000 compounds went through this assay and about 2,400 (0.65%) were called active. The list comes from a sample in which actives are over-represented; it also holds similar structures and randomly drawn compounds. A number with no mark means an inactive call.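 Rule for the calls: active = inhibition above the screen-wide mean plus 3 SD (cut at about 13% in these data); inactive = the rest.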", "data": [{"test_system": "HIV-1 integrase (with human LEDGF/p75)", "assay": "blockers of LEDGF/p75-dependent integrase strand transfer – biochemical, TR-FRET, high throughput, primary screen (AID 743269);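 note: signal is the Cy5 over europium emission ratio at 671 and 618 nm; 0% = plate median of compound wells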", "conditions": "TR-FRET IN-LEDGF/p75 DNA integration, Eu/Cy5; at 3.7 µM; hits give high values", "values": [{"smiles": "O=C(CCl)NC1CCCCN(Cc2cccc(C(F)(F)F)c2)C1=O", "note": "(configuration not stated)", "inhibition": "0.3%"}, {"smiles": "CN(C)[C@@H]1C(=O)C(C(N)=O)=C(O)[C@@]2(O)C(=O)C3=C(O)c4c(O)ccc(Cl)c4[C@@H](O)[C@H]3C[C@@H]12", "inhibition": "38.5% (active)"}, {"smiles": "COCCn1nnnc1C(c1cc2ccc(OC)cc2[nH]c1=O)N1CCc2ccccc2C1", "note": "(configuration not stated)", "inhibition": "23.1% (active)"}, {"smiles": "COC(=O)/C(C#N)=C/c1occc1C", "inhibition": "1.63%"}, {"smiles": "COc1ccc([C@H]2OC(=O)C[C@H]2C(=O)N2CCN(c3ccccc3F)CC2)cc1OC", "inhibition": "1.9%"}, {"smiles": "O=c1ccc2c(-c3ccccc3S(=O)(=O)O)c3ccc(O)c(O)c3oc-2c1O", "inhibition": "84% (active)"}, {"smiles": "C=CCN1C(=O)C(O)(CC(=O)c2ccccn2)c2ccccc21", "note": "(configuration not stated)", "inhibition": "15.4% (active)"}, {"smiles": "COCCNC(=S)c1ccc(OC)cc1", "inhibition": "-1.56%"}, {"smiles": "COc1cc(NC(=O)COC(=O)c2ccc([N+](=O)[O-])s2)cc(OC)c1OC", "inhibition": "32.2% (active)"}, {"smiles": "Cc1sc2nc(SCC(=O)c3ccc(O)c(O)c3)n(Cc3ccco3)c(=O)c2c1C", "inhibition": "34.8% (active)"}, {"smiles": "C=CCN(C(=O)[C@@H](CCCC)[C@@H](O)c1ccc(Cl)cc1)c1ccccc1", "inhibition": "2.74%"}, {"smiles": "CSc1ccc(C=Nn2c(-c3ccc(F)cc3)n[nH]c2=S)cc1", "inhibition": "1.18%"}, {"smiles": "COC(=O)[C@]12C[C@H](CC(=O)NCc3ccccc3)C(=O)N(CCC3=CCCCC3)C1=C[C@H](C(C)C)O[C@@H]2C1CC1", "inhibition": "-3.27%"}, {"smiles": "O=C(NC1CCCCN(Cc2ccc(Cl)cc2)C1=O)c1ccc(Br)cc1", "note": "(configuration not stated)", "inhibition": "2.38%"}, {"smiles": "O=C(N1CCOCC1)N1CC[C@H]2[C@H](CCCN2Cc2ccc(F)cc2)C1", "inhibition": "3%"}, {"smiles": "CCOC(=O)c1c(C)[nH]c2c1-c1ccccc1C(=O)C2=O", "inhibition": "35% (active)"}, {"smiles": "CCOC(=O)[C@]12CCCCC/C=C\\1N(Cc1ccc(OC)cc1)C(=O)[C@H]2CC(=O)N1CCOCC1", "inhibition": "-1.27%"}, {"smiles": "COc1ccc(C(C)=O)cc1CSc1nc2nc(C)cc(C)n2n1", "inhibition": "-4%"}, {"smiles": "O=S1(=O)c2c(NCc3ccco3)cccc2Oc2ccccc2CN1Cc1cn(Cc2cccc(C(F)(F)F)c2)nn1", "inhibition": "-4.08%"}, {"smiles": "C/C(=N\\NC(=O)c1cccc(N2CCCC2=O)c1)c1ccc(N)cc1", "inhibition": "-2.92%"}, {"smiles": "CCc1cc2cc(OC)ccc2nc1SCC(=O)Nc1cc(OC)c(OC)cc1C(=O)O", "inhibition": "17.2% (active)"}, {"smiles": "CCOc1ccc(NC(=O)c2cccc3c2C(=O)N(CC2CCCO2)C3)cc1", "note": "(configuration not stated)", "inhibition": "0.61%"}, {"smiles": "CN(C)c1ccc(N/C=C/C(=O)C(F)(F)F)cc1", "inhibition": "51% (active)"}, {"smiles": "C=C(C)C1CC23C(=O)C4(C(=O)c5ccccc5)C[C@@]5(C)CCC(CC2C1(C)C)(C4=O)C35OC", "note": "(some centres not stated)", "inhibition": "-2.25%"}, {"smiles": "Cc1nc(CNc2ncnc3ccc(-c4ccc5c(c4)OCO5)cc23)cs1", "inhibition": "-1.03%"}, {"smiles": "COC(=O)C[C@@H]1CC[C@H]2[C@@H](COc3ccc(NS(=O)(=O)CC(F)(F)F)cc3C(=O)N2C)O1", "inhibition": "-3.99%"}, {"smiles": "Cc1cc2nc3c(=O)[nH]c(=O)nc-3n(C[C@H](O)[C@H](O)[C@H](O)CO)c2cc1C", "inhibition": "-0.23%"}, {"smiles": "CCN(C(=O)[C@@H](C1CC1)[C@@H](O)c1ccc2ccccc2c1)c1ccccc1", "inhibition": "-2.01%"}, {"smiles": "Clc1ccc(C2=CSC3=Nc4cccc5cccc(c45)N23)cc1", "inhibition": "37.2% (active)"}, {"smiles": "Cc1cc(=O)n2[nH]c(-c3sccc3-n3c(C)ccc3C)cc2n1", "inhibition": "55.6% (active)"}, {"smiles": "CCOC(=O)N1CCN(C(=O)C[C@@H]2C(=O)N(CCc3ccc(Cl)cc3)C3=CCCC[C@]32C(=O)OCC)CC1", "inhibition": "-0.28%"}, {"smiles": "O=C(Nc1cccc(Cl)c1)OC1CC2CC1[C@H]1CCCCN1[C@H]2Cc1ccccc1", "note": "(some centres not stated)", "inhibition": "-1.12%"}, {"smiles": "N#CCC[C@H]1CC[C@]2(CCCN(Cc3ccc(Cl)cc3)C2)O1", "inhibition": "0.5%"}, {"smiles": "CC(C)CNc1cccc2c1S(=O)(=O)N(Cc1cn(Cc3ccccc3C(F)(F)F)nn1)Cc1ccccc1O2", "inhibition": "-0.84%"}, {"smiles": "COc1ccc(Cn2cc(CN3[C@@H](CC(C)C)COc4cc(Br)ccc4S3(=O)=O)nn2)cc1", "inhibition": "3.34%"}, {"smiles": "NS(=O)(=O)c1ccc(CCNC(=O)CN2C(=O)c3ccccc3S2(=O)=O)cc1", "inhibition": "4.15%"}, {"smiles": "Cc1ccc(S(=O)(=O)N/N=C(\\c2ccccc2)C2CC2)cc1", "inhibition": "0.27%"}, {"smiles": "Clc1ccc(-n2c(COc3ccccc3)nnc2SCc2nc3ccccc3[nH]2)cc1", "inhibition": "-0.48%"}, {"smiles": "COc1ccc(C(=O)CSc2n[nH]c(N)n2)cc1", "inhibition": "-3.51%"}, {"smiles": "CCc1ccc(CN(C)C(C)C(=O)Nc2ccc(S(=O)(=O)N3CCCC3)cc2)cc1", "note": "(configuration not stated)", "inhibition": "-3.86%"}, {"smiles": "Cc1nc2c(C(=O)NCc3cccs3)cnn2c(C)c1Cc1ccc(F)cc1", "inhibition": "-1.76%"}, {"smiles": "O=C(NCc1ccccn1)c1cnc2sccn2c1=O", "inhibition": "3.23%"}, {"smiles": "N[C@@H](Cc1ccccc1)C(=O)N1CCC[C@@H]1C(=O)N1CCC2CCN(S(=O)(=O)c3ccccc3)CC21", "note": "(some centres not stated)", "inhibition": "3.42%"}, {"smiles": "COC(=O)c1ccccc1-n1cc(COC(=O)NCCc2ccccc2)nn1", "inhibition": "-3.43%"}, {"smiles": "COc1ccc(C2NC(=O)N(C)C(C)=C2[N+](=O)[O-])cc1", "note": "(configuration not stated)", "inhibition": "-0.24%"}, {"smiles": "Cc1ccc(NC(=O)Cc2cccc(F)c2)c(S(=O)(=O)N2CCOCC2)c1", "inhibition": "1.83%"}, {"smiles": "C=C(C)C#CC(Cc1ccccc1)NCC1CC1", "note": "(configuration not stated)", "inhibition": "-6.26%"}, {"smiles": "COC(=O)C12C=C3CC(c4ccccc4)=C3C(=O)N1Cc1[nH]c3ccccc3c1C2", "note": "(configuration not stated)", "inhibition": "-0.02%"}, {"smiles": "C=CCN1C(=O)[C@H](CC(=O)N2CCN(C(=O)OCC)CC2)[C@@]2(C(=O)OCC)CCCC=C12", "inhibition": "-0.39%"}, {"smiles": "Cc1c(Cl)cnc(NC(=O)COC(=O)C2CCCC2)c1Cl", "inhibition": "3.73%"}, {"smiles": "Cc1cc(=O)[nH]c(SCC(=O)Nc2ccc(F)cc2F)n1", "inhibition": "-4.09%"}, {"smiles": "COc1ccnc(C(=O)N2CCC(Oc3cccnc3)CC2)c1", "inhibition": "-0.27%"}, {"smiles": "CC(C(=O)Nc1ccccc1-c1ccccc1)N1CCOCC1", "note": "(configuration not stated)", "inhibition": "-2.51%"}, {"smiles": "Cc1nc(SCC(=O)c2ccccc2)c([N+](=O)[O-])[nH]1", "inhibition": "-5.1%"}, {"smiles": "O=C(NC1CCCC1)C1CSCCS(=O)(=O)N1Cc1ccccc1", "note": "(configuration not stated)", "inhibition": "0.83%"}, {"smiles": "O=C(O)CCC(=O)Nc1ccc(N2CCOCC2)cc1", "inhibition": "17.1% (active)"}, {"smiles": "CC(=O)OCC1(O)CC23CCC4c5ccoc5CCC4(C)C2CCC1C3", "note": "(configuration not stated)", "inhibition": "36.9% (active)"}]}]}
